Only some compounds are listed: those with a hit (about 19% of all), similar ones and a draw of the others.
TDP1 cell CPT = growth inhibition of DT40 Tdp1-/-;hTDP1 cells with camptothecin (screen for TDP1 inhibitors) | AID 686979 | chicken DT40 Tdp1-/-;hTDP1 cells + 20 nM CPT, ATP luminescence, 48 h | Potency, µM (titrated, usually from 46.2 µM), without a hit: top-dose activity change, negative = growth inhibition, actives largely listed as inhibitors | 12% of 420,000 active; note: potency is the fitted concentration of half-maximal effect; % is set by controls: 0 for no effect and ±100 for the full control effect; nearly all actives have a fitted effect of over 55% in size
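Chicken DT40 Tdp1-/- cells stably complemented with human TDP1 were seeded at 400 cells/well in medium containing 20 nM camptothecin, exposed to pin-transferred compounds, and grown at 37 °C for at least 48 hr. Viability was read as ATP luminescence.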
TDP1 block = TDP1 (human) enzyme inhibition | Potency, µM (highest dose often 130 µM), inactives show at the highest dose activity change, negative = inhibition, most hits filed as inhibitors | Q9NUW8 | recombinant TDP1, AlphaScreen DNA substrate cleavage | 0.28% of 350,000 active; note: potency is the fitted concentration of half-maximal effect; % is set by controls: 0 for no effect and ±100 for the full control effect; nearly all actives have a fitted effect of over 40% in size
Target sequence (Q9NUW8 whole entry, looked up): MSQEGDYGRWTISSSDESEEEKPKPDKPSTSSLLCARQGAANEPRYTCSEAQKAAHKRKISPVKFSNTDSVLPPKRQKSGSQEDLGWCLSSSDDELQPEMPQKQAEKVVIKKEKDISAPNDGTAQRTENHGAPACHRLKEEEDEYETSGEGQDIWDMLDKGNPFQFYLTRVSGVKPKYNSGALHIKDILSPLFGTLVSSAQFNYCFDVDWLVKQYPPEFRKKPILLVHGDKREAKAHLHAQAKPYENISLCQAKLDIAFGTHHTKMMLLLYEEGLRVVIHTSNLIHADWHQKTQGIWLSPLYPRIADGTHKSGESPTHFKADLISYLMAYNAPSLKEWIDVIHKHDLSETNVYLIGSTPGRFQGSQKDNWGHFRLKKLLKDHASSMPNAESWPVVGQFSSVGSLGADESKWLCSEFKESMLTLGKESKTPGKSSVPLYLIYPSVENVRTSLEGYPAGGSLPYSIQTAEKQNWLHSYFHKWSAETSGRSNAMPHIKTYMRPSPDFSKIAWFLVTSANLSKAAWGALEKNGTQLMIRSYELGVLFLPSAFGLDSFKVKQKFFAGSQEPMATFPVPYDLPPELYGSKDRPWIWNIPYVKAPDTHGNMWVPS
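Steps: enzyme plus compound, 15 min RT; add biotin/phosphotyrosine-FITC oligonucleotide (15 nM final), react 5 min; add donor/acceptor beads (10 ug/ml final), 10 min; read AlphaScreen. Tdp1 at 1 nM final.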
HepG2 viability = counter-screen for TGF-b inhibitors: cytotoxicity in HepG2 cells. AID 588856. Potency, µM (highest dose often 46.1 µM), without a hit: at the top dose activity change, negative = cytotoxicity, actives largely listed as cytotoxic. HepG2 CAGA-GFP viability, ATP luminescence, 18 h. 0.76% of 410,000 active; note: potency is the fitted concentration of half-maximal effect
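CellTiter-Glo luminescence gave cytotoxicity after 18 hours at 37 degrees C. The cells were HepG2 CAGA-GFP in 1% FBS DMEM, stimulated with 500 pg/mL TGF-beta after compound addition. %Activity was normalised to no-cell wells (complete cell-killing) and DMSO (no toxicity), and curves were fitted and classified.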
TGFb SMAD3 inh = inhibitors of TGF-b signaling; HepG2 CAGA-GFP TGF-b/SMAD3 reporter, GFP fluorescence, 18 h; TGF-beta stimulated, 500 pg/mL final; AID 588855; Potency, µM (highest dose often 46.1 µM), for inactives: top-dose activity, negative = inhibition, actives largely listed as inhibitors; 1.2% of 410,000 active; note: potency is the fitted concentration of half-maximal effect; % is set by controls: 0 for no effect and ±100 for the full control effect; nearly all actives have a fitted effect of over 65% in size
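Inhibition was scored as loss of TGF-beta-induced (500 pg/mL final, 18 hours, 37 degrees C) GFP in HEPG2 cells carrying a CAGA-GFP reporter, in DMEM with 1% FBS. Well GFP was summed per cell; Activity was normalised to unstimulated and stimulated DMSO wells, then concentration-response fitting.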
DT40 TDP1 no CPT = qHTS for Inhibitors of human tyrosyl-DNA phosphodiesterase 1 (TDP1): qHTS in cells in absence of CPT. DT40 Tdp1-/- hTDP1 cells, no CPT, ATP luminescence, 48 h. Potency, µM (highest dose often 46.2 µM), for the others: at the top dose activity change, negative = growth inhibition, actives largely listed as inhibitors. 15% of 420,000 active. AID 686978, 2013; note: potency is the fitted concentration of half-maximal effect; % is set by controls: 0 for no effect and ±100 for the full control effect; nearly all actives have a fitted effect of over 55% in size
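Stably hTDP1-transfected Tdp1-null chicken DT40 cells were treated with library compounds minus camptothecin and grown for at least 48 hr at 37 °C, after which cellular ATP was quantified by luminescence.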
IL-1B inflam inh = blocks inflammasome-driven IL-1 beta release; THP-1 LPS/ATP IL-1B secretion, AlphaLISA, 16 h; stronger effect = lower value; activity change, % at 57.5 µM; 4.7% of 360,000 active; AID 743279; in the data active = activity change below about -50%; inconclusive = mostly about -30% to -49%; note: % is set by controls: 0 for no effect and ±100 for the full control effect
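THP-1 cells pretreated 1 hr with compounds (up to 57.5 uM final), then stimulated with LPS (250 ng/mL final) plus ATP (1.25 mM final); secreted IL-1B measured by AlphaLISA after 16 hr, decreased signal indicating inhibition.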
An asterisk follows results filed as active; i = inactive; ? = inconclusive; . = no result shown; [ ] = another dose, or the depositor's remark. Unless noted, calls come from the whole dose curve; as a rule, active = well fitted curve in the direction sought with a large enough effect; inconclusive = small, poorly fitted or top-dose-only effect, or another doubt; inactive = no such curve, though single readings can be large; an effect the other way counts as inactive or inconclusive.

SMILES	TDP1 cell CPT	TDP1 block	HepG2 viability	TGFb SMAD3 inh	DT40 TDP1 no CPT	IL-1B inflam inh
CCOC(=O)CNC(=S)N(Cc1ccccc1)Cc1ccccc1F	2.7%	2.5%	-27.5%	-21.3%	?	-56.1*
N=c1n(CCCOc2ccc(Br)cc2)c2ccccc2n1CC(N)=O	18.4µM*	1.2%	-71.9%	?	16.4µM*	-14.2
COCCn1c(SCC(=O)c2ccc3c(c2)OCCO3)nnc1C(C)C	-2.7%	1.0%	-19.6%	0.5%	-13.1%	1.1
O=C(CSc1nnnn1-c1ccccc1)Nc1ccc(Cl)cc1	-6.8%	4.1%	6.7%	9.7%	-22.8%	-17.0
CN1/C(=C/C=C/c2n(C)c3cc([N+](=O)[O-])c([N+](=O)[O-])cc3[n+]2C)C(C)(C)c2ccccc21	?	.	-44.3%	?	3.66µM*	-52.2*
CCc1cc2c(=O)c(-c3nc4ccccc4n3C)coc2c(CN2CCN(C)CC2)c1O	-0.2%	50.1µM*	3.4%	18.2%	-0.7%	-3.6
Cc1cc(N/N=C/c2ccc(O)cc2)c2cccc(C)c2n1	?	4.1%	17.8µM*	?	?	?
Cc1csc(SCC(=O)Nc2nc(-c3ccccc3)cs2)n1	?	1.0%	3.2%	6.3%	?	-10.0
CC(C)(C)n1nnnc1C(c1ccncc1)N1CCN(C2CCCCC2)CC1 (configuration not stated)	0.3%	3.2%	6.3%	24.5%	0.2%	13.4
O=C(Nc1ccc(S(=O)(=O)Nc2ccccc2)cc1)C1COc2ccccc2O1 (configuration not stated)	16.4µM*	2.4%	-26.2%	12.6µM*	20.6µM*	-69.1*
COc1ccc(N(CC(=O)N2CCN(c3cc(C)ccc3C)CC2)S(=O)(=O)c2c(C)noc2C)cc1	23.1µM*	5.5%	8.5%	4.1%	13µM*	0.0
N#Cc1cccc(NC(=O)c2cc(C3CCCCN3C(=O)c3ccccc3)on2)c1 (configuration not stated)	18.4µM*	.	-47.9%	-6.9%	10.3µM*	9.1
CC1(C)Oc2ccc3ccc(=O)oc3c2C[C@H]1O[C@@H]1O[C@H](CO)[C@@H](O)[C@H](O)[C@H]1O	-11.7%	-0.2%	-1.6%	-8.1%	1.7%	59.3
Cc1cc(C)nc(SCC(=O)OCC(=O)Nc2ccccc2)n1	21.6%	9.9%	1.3%	0.0%	6.1%	5.9
CCOc1ccc(C2=CC(c3cc(Br)ccc3F)n3ncnc3N2)cc1Cl (configuration not stated)	14.6µM*	5.7%	-12.2%	-6.0%	18.4µM*	.
O=C(CSc1nnc(-c2ccco2)c(-c2ccco2)n1)Nc1ccccc1	?	.	7.1%	-18.5%	?	-57.5*
COc1ccc(CCN2C(=O)C3C4CCC(C4=C(C)C)C3C2=O)cc1OC (configuration not stated)	?	2.7%	1.0%	-0.3%	8.2µM*	1.6
CCc1ccc(Nc2nnc(SCC(=O)N(C)CC(=O)Nc3ccccc3CC)s2)cc1	18.4µM*	3.5%	-30.5%	-25.1%	14.6µM*	-19.2
CCOc1ccc2ncc3c(-c4ccc(C)cc4)nn(-c4cccc(F)c4)c3c2c1	-16.2%	-2.3%	0.5%	18.5%	-13.7%	.
Cc1ccc(-c2nonc2NC(=O)c2ccco2)cc1C	?	8.6%	-7.0%	1.9%	?	.
COCCNC(=O)C1(C)CCN(C(=O)c2ccc(F)c(C)c2)C1 (configuration not stated)	-5.8%	.	3.9%	19.1%	-7.5%	5.4
COc1ccc(NC(=O)c2ccc3c(c2)nnn3C2CCCC2)cc1Cl	-2.4%	2.6%	-1.5%	1.4%	-24.7%	.
CC(C)NC(=O)Nc1ccc2c(c1)N(C)C(=O)c1ccccc1S2	?	11.4%	-32.2%	-1.5%	-28.6%	.
O=C(O)/C=C/c1ccc2c(c1)S(=O)(=O)N(C1CCCC1)[C@H]2CC(=O)O	-16.9%	.	28.3%	27.8%	-3.3%	.
CS/C(=N\S(=O)(=O)c1ccc(F)cc1)c1ccccc1	?	0.7%	0.1%	59.9%	?	.
SMILES	TDP1 cell CPT	TDP1 block	HepG2 viability	TGFb SMAD3 inh	DT40 TDP1 no CPT	IL-1B inflam inh
CC1(C)C[C@H](O)[C@]2(CO)[C@H](O)C[C@]3(C)C(=CCC4[C@@]5(C)CC[C@H](O)C(C)(C)C5CC[C@]43C)[C@@H]2C1 (some centres not stated)	?	-5.7%	11.2µM*	?	23.1µM*	15.0
COc1ccccc1N1CCN(C(=O)c2cc(C(C)(C)C)oc2C)CC1	?	-2.6%	12.0%	?	20.6µM*	-59.9*
CC(=O)c1sc(NC(=O)c2cc3c(C)nn(-c4ccccc4)c3s2)nc1C	-10.2%	3.9%	-15.8%	-10.7%	-5.2%	-16.5
CC(=O)N1CCc2cc(NC(=O)C3(C)CCN3CCc3ccccc3)ccc21 (configuration not stated)	20.6µM*	.	-23.8%	-14.7%	20.6µM*	-6.2
CC(NC(=O)c1ccco1)C(c1cccs1)N1CCN(c2ccc(F)cc2)CC1 (configuration not stated)	18.4µM*	-6.8%	-9.0%	-17.8%	23.1µM*	-72.3*
Cc1ccc(-n2ncc3c(NC4CCCC4)ncnc32)cc1	?	2.6%	-16.6%	0.3%	?	.
ClC(Cl)(Cl)C1=NCc2nnn(Cc3ccccc3)c2N1	-4.8%	.	-3.0%	-27.1%	-1.5%	25.1
CCn1c(=N)n(CC(O)COc2cccc(C)c2)c2ccccc21 (configuration not stated)	14.6µM*	8.2%	-44.0%	-4.1%	9.2µM*	?
CC(C)Cc1cc(C(=O)N2CCCC(CO)(Cc3ccc(F)cc3)C2)no1 (configuration not stated)	?	-2.7%	-9.6%	-13.7%	?	26.9
CCn1c(=O)c2cc(C(=O)NCCCN3CCN(c4ccc(F)cc4)CC3)sc2c2ccccc21	18.4µM*	5.8%	-5.9%	?	6.51µM*	.
O=C(CSc1nc(-c2ccccc2)nc2c1CCCC2)c1ccc(Cl)cc1	13.0%	.	0.4%	4.1%	0.3%	.
O=C(C=CC(=O)OC1CCCCC1)OC1CCCCC1	-28.1%	.	-3.9%	-0.1%	?	-87.9*
CCOC(=O)C1(CCOc2ccccc2)CCN(Cc2ccc(-n3cccn3)cc2)CC1	?	6.2%	-22.3%	-22.6%	16.4µM*	4.4
Cc1cc(C)n(-c2nc(NCCCN(C)C)c3c4c(sc3n2)COC(C)(C)C4)n1	-0.4%	8.4%	-14.0%	-5.0%	?	-62.2*
O=C1Nc2cc(C(=O)N3CCOCC3)ccc2S/C1=C/c1ccccc1F	16.4µM*	.	-32.4%	-16.9%	?	-19.7
